An excerpt weighted towards active compounds, which were near 3.5% of everything screened.
Autofluor counter – counter-screen for toxin protease inhibitors: compound fluorescence | compound autofluorescence counterscreen, microsphere flow cytometry; stronger effect = higher value | fluorescence intensity (concentration not given with the values) | hit rate 3.1% among 360,000; in the data active = fluorescence intensity above about 16000; inconclusive = no clear call, values can overlap the other calls
BoNT F protease – blocks Botulinum neurotoxin F light chain protease; hit rate 0.22% among 360,000; Multiplex microsphere protease cleavage assay, flow cytometry; AID 588497; inhibition, % at 10 µM; in the data active = inhibition above about 35%, passing the limit was not always enough; inconclusive = no clear call, values can overlap the other calls
Anthrax LF inh2 – inhibitors of Bacillus anthracis lethal factor protease. P15917. multiplex microsphere protease cleavage assay, LF. inhibition, % at 10 µM. hit rate 0.12% among 360,000; in the data active = inhibition above about 30%; inconclusive = no clear call, values can overlap the other calls
BoNT A protease – BoNT A light chain protease inhibition; multiplex microsphere protease substrate cleavage, flow cytometry; inhibition, % at 10 µM; hit rate 0.17% among 360,000; AID 588499; in the data active = inhibition above about 30%; inconclusive = no clear call, values can overlap the other calls
BoNTA LC inh 1 – inhibitors of Botulinum neurotoxin A light chain protease | shares compounds with BoNT F protease | multiplex microsphere protease assay, flow cytometry | inhibition, % at 10 µM | hit rate 3% among 720; in the data active = inhibition above about 32%
BoNTF LC inh 1 – BoNT/F light chain protease inhibition; shares compounds with BoNT F protease; multiplex microsphere protease cleavage assay, flow cytometry; inhibition, % at 10 µM; 720 tested, under 10 active
LF protease CP1 – Bacillus anthracis lethal factor protease inhibition; shares compounds with BoNT F protease; multiplex microsphere protease cleavage assay, LF; inhibition, % at 10 µM; 720 tested, under 10 active
A number is an active result; n = inactive; u = inconclusive; x = not tested or not shown. Unless noted, no rule for the calls is given here.

SMILES	Autofluor counter	BoNT F protease	Anthrax LF inh2	BoNT A protease	BoNTA LC inh 1	BoNTF LC inh 1	LF protease CP1
CCCNC(=O)c1cc(C2CCCN(S(=O)(=O)c3cccs3)C2)on1 (stereo not drawn)	n	n	n	n	x	x	x
CCOCCCNC(=O)CN1C(=O)c2cccc3cccc1c23	n	39	n	n	n	n	n
Cc1nnc(SCC(=O)Nc2ccc(N3CCOCC3)cc2)o1	n	42	n	n	n	n	n
CCOC(=O)c1cc(C(=O)c2cccs2)n2ccc(C(C)=O)cc12	n	n	n	35	n	n	n
CSc1ccc(/C=C2\CCn3c2nc2cc(C(=O)O)ccc2c3=O)cc1	n	n	n	n	x	x	x
COc1ccc(OC)c(NC(=O)CSc2nnc(-c3cnccn3)n2C)c1	n	n	n	n	x	x	x
COc1ccc(-c2nnc(SCC(=O)NCc3ccco3)o2)cc1	n	n	n	n	x	x	x
CC(=O)OC(C(=O)NC1CCCCC1)c1ccc(C)cc1 (stereo not drawn)	n	n	n	n	x	x	x
O=C1CN(C(=O)C2CC2)c2ccccc2N1	n	37	n	n	n	n	n
CC(C)N1CC(=O)N2CSCC2C1=O (stereo not drawn)	n	n	n	n	x	x	x
Cc1cc(Cl)c2c(c1)[C@]1(C(=O)N2)[C@@H]2C(=O)N(Cc3ccccc3)C(=O)[C@@H]2[C@@H]2CCCN21	n	n	n	n	x	x	x
Cc1ccc(NC(=O)CN(C)C(=O)c2ccccc2OCc2c(C)noc2C)cc1	u	u	u	89	n	n	n
Cc1occc1-c1nnc(SCC(=O)c2c[nH]c3ccccc23)n1C	n	n	45	54	n	n	n
COc1ccc(C(=O)NCCn2ccc3ccccc32)c(OC)c1	n	n	n	n	n	n	n
Cn1c(N)c(C(=O)COC(=O)C2Cc3ccccc3CN2S(C)(=O)=O)c(=O)n(C)c1=O (stereo not drawn)	n	n	n	n	x	x	x
COc1ccc(-c2ccc(S(=O)(=O)N3CCCC3)cc2)cc1	n	n	n	n	x	x	x
O=C(O)c1cc(S(=O)(=O)N2CCN(C(c3ccccc3)c3ccccc3)CC2)ccc1Cl	n	n	n	n	x	x	x
COC(=O)CSc1nc(N)c2c3c(sc2n1)C(c1ccccc1)SC(c1ccccc1)C3 (stereo not drawn)	n	n	n	30	n	n	n
CCn1ncc(C2=NOC(C(=O)NCc3ccc(OC)cc3)C2)c1C (stereo not drawn)	n	n	n	n	x	x	x
Cc1ccc(C(=O)Nc2ccc(S(=O)(=O)N3CCc4ccccc4C3)cc2)o1	n	36	n	n	n	n	n
O=C(CC[C@H]1O[C@@H](n2cnc3c(NC(=O)c4ccccc4)ncnc32)[C@H](O)[C@@H]1O)N[C@@H](CO)c1ccccc1	n	n	n	n	x	x	x
COc1ccccc1-c1nc2cc3ccccc3cc2nc1-c1ccccc1	n	n	n	48	n	n	n
CC(C)c1ccc(S(=O)(=O)c2cnc(=S)[nH]c2N)cc1	n	37	n	n	n	n	n
CCC(C)NC(=O)c1c(N)n(Cc2ccc3c(c2)OCO3)c2nc3ccccc3nc12 (stereo not drawn)	n	n	n	30	n	n	n
COCCCNC(=O)C(Cc1ccccc1)NS(=O)(=O)c1ccc2c(c1)c(=O)n(C)c(=O)n2C (stereo not drawn)	n	52	n	n	n	n	n
SMILES	Autofluor counter	BoNT F protease	Anthrax LF inh2	BoNT A protease	BoNTA LC inh 1	BoNTF LC inh 1	LF protease CP1
COC(=O)C(Cc1ccccc1)NC(=O)c1cccc(S(=O)(=O)N(C)C)c1 (stereo not drawn)	n	37	n	n	n	n	n
Cc1ccc2c(n1)sc1c(-c3ccc(Br)cc3)c(C#N)c(N)nc12	u	n	n	44	n	n	n
O=C(COc1ccccc1)N(Cc1nnc(-c2ccccc2Cl)o1)C1CC1	n	37	n	n	n	n	n
CC1(C)CC(NC(=O)c2cccc([N+](=O)[O-])c2)CC(C)(C)N1	n	n	30	n	n	n	n
Cc1cc([N+](=O)[O-])nn1Cc1ccccc1F	n	35	n	n	n	n	n
CCN(c1ccccc1)S(=O)(=O)c1ccc2[nH]cc(C(=O)NCCOC)c(=O)c2c1	n	n	n	n	x	x	x
OC(COc1cccc2ccccc12)CN1CCCC1 (stereo not drawn)	n	n	n	n	x	x	x
COc1ccc2ccccc2c1CN(C)Cc1ccccc1	n	n	n	n	x	x	x
N#Cc1ccccc1NC(=O)CN1CCN(Cc2ccccc2)CC1	n	46	n	n	n	n	n
Cc1[nH]c(=O)c(C#N)c(C)c1CCC(=O)NCc1cccc(C(F)(F)F)c1	n	n	n	n	x	x	x
Cc1cc2cc(CNC(=O)CCC(=O)O)ccc2n1C	n	n	n	n	n	n	n
CCC12CN3CC(CC)(CN(C1)C3c1ccc([N+](=O)[O-])o1)C2=O (stereo not drawn)	n	n	n	n	x	x	x
COc1cccc(C2CC(c3ccccc3)=NN2S(=O)(=O)c2ccc(C)cc2)c1OC (stereo not drawn)	32220	55	32	39	n	n	n
CCOc1ccc(Cl)cc1S(=O)(=O)N1CCC(C(=O)NCC2CCCO2)CC1 (stereo not drawn)	n	n	n	n	x	x	x

Source: PubChem
